# DT40 TDP1 no CPT – qHTS for Inhibitors of human tyrosyl-DNA phosphodiesterase 1 (TDP1): qHTS in cells in absence of CPT. DT40 Tdp1-/- hTDP1 cells, no CPT, ATP luminescence, 48 h. Potency, µM (top dose mostly 46.2 µM), without a hit: at the top dose activity change, negative = growth inhibition, hits mostly inhibitors. 420,000 tested, 15% active. AID 686978, 2013; further: nearly all actives have a fitted effect of over 55% in size
#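 DT40 Tdp1-/-;hTDP1 cells, no CPT (DMSO vehicle only), 400 cells/well; compounds pin-transferred; ≥48 hr, 37 °C; CellTiter-Glo 30 min RT dark, luminescence read.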
# KB-3-1 tox – KB-3-1 parental cell cytotoxicity; Potency, µM (doses to about 46.1 µM), most hits filed as cytotoxic; KB-3-1 viability, CellTiter-Glo ATP luminescence, 72 h; 400,000 tested, 1.4% active; further: nearly all actives have a fitted effect of over 60% in size
#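 KB-3-1 parental drug-naive adenocarcinoma cells in DMEM/10% FBS, incubated 72 h at 37 C with pin-transferred compounds across a concentration series. Viability by CellTiter-Glo luminescence; concentration-response curves fitted after normalization.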
# HT1080 IDH1KD tx – kills HT-1080 cells with IDH1 knockdown. Potency, µM (top dose mostly 46.1 µM), for inactives: top-dose activity, negative = toxicity, hits mostly cytotoxic. 360,000 tested, 2% active. HT-1080 IDH1 knockdown viability, ATP luminescence, 48 h;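 further: 0% = DMSO wells and -100% = cell-free medium wells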
#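 % activity derives from luminescence (CellTiter-Glo), normalised to DMSO and no-cell wells. HT-1080-IDH1KD cells, 750/well, had 48 h compound exposure at 37 °C.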
# TDP1 cell CPT – DT40-hTDP1 cell growth loss with CPT. Potency, µM (doses to about 46.2 µM), for inactives: top-dose activity change, negative = growth inhibition, most hits filed as inhibitors. AID 686979. chicken DT40 Tdp1-/-;hTDP1 cells + 20 nM CPT, ATP luminescence, 48 h. 420,000 tested, 12% active; further: nearly all actives have a fitted effect of over 55% in size
#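 Chicken DT40 Tdp1-/- cells complemented with human TDP1, 400 cells/well, exposed to compounds plus 20 nM camptothecin for at least 48 h at 37 C; viability read as ATP content by CellTiter-Glo luminescence.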
# HT1080-NT tox – kills 2HG-producing HT-1080-NT fibrosarcoma cells | AID 686970 | HT-1080-NT fibrosarcoma viability, CellTiter-Glo ATP luminescence, 48 h | Potency, µM (highest dose often 46.1 µM), for the others: top-dose activity, negative = less viability, most hits filed as cytotoxic | 360,000 tested, 1.6% active;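 further: NT is the 2HG producing partner of a matched IDH1 knockdown line; 0% = DMSO-treated cells and -100% = media-only wells without cells; nearly all actives have a fitted effect of over 55% in size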
#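 HT-1080-NT fibrosarcoma cells (2HG-overproducing), 750 cells/well in RPMI with 5% FBS, dosed after 2 h and incubated 48 h at 37C. CellTiter-Glo luminescence normalized to DMSO and no-cell wells; concentration-response curves fitted and classed.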
# KB-V1 MDR tox – kills drug-selected multidrug resistant KB-V1 cells | KB-V1 MDR cells viability, CellTiter-Glo, 72 h | Potency, µM (top dose mostly 46.1 µM), usual class: cytotoxic | 400,000 tested, 3.4% active | AID 1347076; further: nearly all actives have a fitted effect of over 60% in size
#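 KB-V1 MDR subline cells in DMEM (phenol-red free, 10% FBS) exposed to compounds in qHTS concentration series for 72 h at 37 degrees C. Viability read by CellTiter-Glo luminescence; concentration-effect curves fitted after normalization and correction.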
# Numbers without * were called inactive; i = inactive; u = inconclusive; x = no result shown. Shown are actives, neighbours in structure and some others; about 19% of the full set was active somewhere. The call rests on the fitted dose curve; in most records, active means well fitted curve in the direction sought with a large enough effect; inconclusive means small, poorly fitted or top-dose-only effect, or another doubt; inactive means no such curve, though single readings can be large; an effect the other way counts as inactive or inconclusive. Unless noted, on the % scale 0 is the no-effect control and ±100 the full control effect; potency means the concentration at half of the fitted maximal effect.
SMILES,DT40 TDP1 no CPT,KB-3-1 tox,HT1080 IDH1KD tx,TDP1 cell CPT,HT1080-NT tox,KB-V1 MDR tox
CC1(C)SC2c3ccccc3C(=O)N2[C@@H]1C(=O)O (some centres not stated),4%,i,0%,-11%,0%,i
O=C(/C=C/c1ccccc1)NC(=S)NNC(=O)c1cccnc1,5.8µM*,i,-10%,13µM*,-5%,i
O=C1CC(N2CCN(C/C=C/c3ccccc3)CC2)C(=O)N1CCc1ccccc1 (configuration not stated),21µM*,i,-24%,18µM*,u,12µM*
COCCn1c(=NC(=O)c2ccc3c(c2)OCCO3)sc2cc(C(=O)OC)ccc21,-23%,i,x,1%,x,i
O=C(Nc1ccc2c(c1)OCCO2)C(c1ccncc1)n1c(=O)c(-c2ccco2)nc2ccccc21 (configuration not stated),u,i,0%,10µM*,0%,i
COc1ccccc1Nc1nnc(SCC(=O)NC2CC2)s1,-16%,i,-1%,11%,-5%,i
Cc1ccc2nc(CSc3nnc(Nc4ccccc4F)s3)cc(=O)n2c1,16µM*,u,-26%,u,u,u
Cc1ccc(Nc2nc(NCCCN3CCOCC3)nc(N)c2[N+](=O)[O-])cc1C,18µM*,i,0%,u,6%,i
CN(C)c1ccc(CN(Cc2ccco2)C(=O)c2ccco2)cc1,u,i,-1%,u,-3%,u
COc1cccc(CNC(=O)CSc2ccc(-c3cccs3)nn2)c1,-12%,i,21%,0%,17%,u
Cc1nc(N2CCN(c3ccccc3O)CC2)c2c(-c3ccccc3)csc2n1,16µM*,u,u,u,-27%,i
O=[N+]([O-])c1cc(/C=N\Nc2nc(-c3ccccc3)cs2)ccc1O,18µM*,i,u,15µM*,-21%,i
CSc1ccccc1C(=O)OCC(=O)Nc1ccc(N2CCOCC2)cc1,u,i,13%,u,17%,21µM*
O=C1c2ccccc2C(=O)c2c1cccc2N1CCCC1,8.2µM*,i,-17%,u,-15%,15µM*
O=C(C[C@@H]1C[C@H]2c3cc(NC(=O)NC4CCCCC4)ccc3O[C@H]2[C@H](CO)O1)NC1CCCCC1,15µM*,i,-9%,u,-5%,i
Nc1c(C(=O)CSc2nnc(-c3ccccc3)o2)c(=O)[nH]c(=O)n1C1CC1,3%,i,6%,u,4%,i
COc1ccccc1NC(=O)C1=C(C)Nc2nc(CCCO)nn2C1c1cccc(O)c1 (configuration not stated),-16%,i,x,-2%,x,u
O=C(CN1C(=O)CCc2cc(S(=O)(=O)N3CCOCC3)ccc21)NCc1ccccc1,0%,i,x,7%,x,i
O=[N+]([O-])c1cncc([N+](=O)[O-])c1Nc1ccccc1Cl,23µM*,i,-1%,18µM*,-1%,i
CN(C)c1ccc(N=Nc2ccc(/C=C/c3ccnc4ccccc34)cc2)cc1,18µM*,i,x,u,x,i
Cc1cccc(-n2nc([N+](=O)[O-])c(=NCc3cccnc3)n2O)c1,u,i,u,12µM*,-1%,u
COc1cc(/C=C/c2cncc(/C=C/c3cc(OC)c(OC)c(OC)c3)c2)cc(OC)c1OC,-12%,i,x,-7%,x,i
CCOc1ccc(Nc2nc(N)c([N+](=O)[O-])c(N3CCN(C)CC3)n2)cc1,-12%,i,-11%,u,-4%,i
